The results in this text go back to publication PMC7862700, “An all-to-all approach to the identification of sequence-specific readers for epigenetic DNA modifications on cytosine”.

Common to all, as to assay: DAPPL (digital affinity profiling via proximity ligation, sequencing); 10 mM Tris-HCl pH 7.5, 50 mM NaCl, 1 mM DTT, 4% glycerol, room temperature, 30 min; GST-TFs on glutathione beads, 16-mer random dsDNA library, 0.1% formaldehyde crosslink after washing; high values mean tight binding
In one experiment the target is HSF1 (Homo sapiens, UniProt Q00613 1-529). The note with it: protein: recombinant; tags: N-terminal GST; chain copies: 3; dsDNA, one strand shown. An outline of the steps:
(§1)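 Human transcription factors fused to GST were expressed in yeast, captured on glutathione beads, given DNA barcodes and pooled with a GST-only negative control. Pools were incubated with 200 nmole of a 16-mer random double-stranded DNA library in Tris/NaCl/DTT/glycerol buffer at room temperature for 30 min. They were then washed, crosslinked with 0.1% formaldehyde, proximity-ligated (BsaI/T4 ligase, 1 h, 37 °C), PCR-amplified and sequenced on an Illumina NextSeq500. Binding signal is each 6-mer's read frequency for a factor divided by its frequency for the GST control.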

The next experiment concerns the target T1, SPIC (Homo sapiens, UniProt Q8N5J4 1-248).
T1 sequence: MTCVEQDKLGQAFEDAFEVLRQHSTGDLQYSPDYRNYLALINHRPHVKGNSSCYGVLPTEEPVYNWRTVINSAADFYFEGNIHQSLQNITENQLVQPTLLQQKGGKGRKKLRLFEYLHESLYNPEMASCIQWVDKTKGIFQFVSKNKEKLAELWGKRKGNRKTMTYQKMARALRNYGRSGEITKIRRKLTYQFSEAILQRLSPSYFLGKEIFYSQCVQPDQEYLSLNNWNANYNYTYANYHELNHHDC
The note with it: protein: recombinant; tags: N-terminal GST; dsDNA, one strand shown. In short, it runs like this:
as §1

For another experiment, the target named is T2, ELK4 (Homo sapiens, UniProt P28324-2 1-405).
T2 sequence: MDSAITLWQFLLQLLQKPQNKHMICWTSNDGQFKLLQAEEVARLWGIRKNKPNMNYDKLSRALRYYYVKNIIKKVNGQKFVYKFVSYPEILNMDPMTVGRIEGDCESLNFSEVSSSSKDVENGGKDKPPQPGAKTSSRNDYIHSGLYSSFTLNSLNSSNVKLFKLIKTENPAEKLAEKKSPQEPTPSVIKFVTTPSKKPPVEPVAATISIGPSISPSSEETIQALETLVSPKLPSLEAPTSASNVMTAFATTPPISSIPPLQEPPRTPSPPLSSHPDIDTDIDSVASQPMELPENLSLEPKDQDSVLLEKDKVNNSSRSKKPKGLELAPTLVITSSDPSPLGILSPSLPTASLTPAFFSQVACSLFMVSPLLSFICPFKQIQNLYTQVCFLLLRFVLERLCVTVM
Conditions: protein: recombinant; tags: N-terminal GST; dsDNA, one strand shown. An outline of the steps:
as §1

A further experiment deals with T3, ELF3 (Homo sapiens, UniProt P78545 1-371).
T3 sequence: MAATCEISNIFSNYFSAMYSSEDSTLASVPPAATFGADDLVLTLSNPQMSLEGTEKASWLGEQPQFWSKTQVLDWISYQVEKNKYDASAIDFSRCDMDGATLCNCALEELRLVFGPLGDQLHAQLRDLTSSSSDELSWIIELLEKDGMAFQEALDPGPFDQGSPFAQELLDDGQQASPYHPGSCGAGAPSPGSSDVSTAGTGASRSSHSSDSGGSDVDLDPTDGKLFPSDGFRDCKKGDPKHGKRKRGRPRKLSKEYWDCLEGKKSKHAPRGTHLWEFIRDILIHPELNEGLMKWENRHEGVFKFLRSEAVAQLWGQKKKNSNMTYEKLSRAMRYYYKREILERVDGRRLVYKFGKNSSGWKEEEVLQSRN
The note with it: protein: recombinant; tags: N-terminal GST; dsDNA, one strand shown. In short, it runs like this:
as §1

A further experiment addresses T4, ERF (Homo sapiens, UniProt P50548 1-548).
T4 sequence: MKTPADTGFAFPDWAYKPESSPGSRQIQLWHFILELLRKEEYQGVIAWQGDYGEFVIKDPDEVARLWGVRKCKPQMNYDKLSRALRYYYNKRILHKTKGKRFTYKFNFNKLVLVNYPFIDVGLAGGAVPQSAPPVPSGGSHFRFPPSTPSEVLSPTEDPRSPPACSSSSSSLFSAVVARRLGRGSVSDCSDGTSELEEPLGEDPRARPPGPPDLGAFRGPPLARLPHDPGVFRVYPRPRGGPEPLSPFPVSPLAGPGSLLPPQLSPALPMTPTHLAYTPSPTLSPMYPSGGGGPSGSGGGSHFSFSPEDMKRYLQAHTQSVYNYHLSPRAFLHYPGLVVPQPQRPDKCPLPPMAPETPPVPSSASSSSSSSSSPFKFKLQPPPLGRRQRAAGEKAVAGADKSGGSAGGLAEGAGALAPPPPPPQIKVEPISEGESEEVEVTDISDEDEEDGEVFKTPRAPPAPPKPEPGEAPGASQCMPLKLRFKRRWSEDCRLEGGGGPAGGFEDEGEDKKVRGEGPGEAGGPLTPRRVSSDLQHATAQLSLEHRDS
The note with it: protein: recombinant; tags: N-terminal GST; dsDNA, one strand shown. An outline of the steps:
as §1

For a further experiment, the target named is T5, ETV3L (Homo sapiens, UniProt Q6ZN32 1-361).
T5 sequence: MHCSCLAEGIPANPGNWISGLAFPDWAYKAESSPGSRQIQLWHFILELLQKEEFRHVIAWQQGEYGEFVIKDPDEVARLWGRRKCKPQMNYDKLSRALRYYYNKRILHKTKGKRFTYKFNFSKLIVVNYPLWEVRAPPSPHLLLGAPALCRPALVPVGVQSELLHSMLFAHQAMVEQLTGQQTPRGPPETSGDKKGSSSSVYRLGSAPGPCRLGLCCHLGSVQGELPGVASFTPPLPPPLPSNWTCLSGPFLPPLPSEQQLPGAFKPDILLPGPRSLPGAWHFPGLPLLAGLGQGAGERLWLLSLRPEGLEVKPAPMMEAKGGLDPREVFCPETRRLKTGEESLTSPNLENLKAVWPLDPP
Conditions: protein: recombinant; tags: N-terminal GST; dsDNA, one strand shown. An outline of the steps: as §1

Another experiment deals with T6, ELK1 (Homo sapiens, UniProt P19419 1-428).
T6 sequence: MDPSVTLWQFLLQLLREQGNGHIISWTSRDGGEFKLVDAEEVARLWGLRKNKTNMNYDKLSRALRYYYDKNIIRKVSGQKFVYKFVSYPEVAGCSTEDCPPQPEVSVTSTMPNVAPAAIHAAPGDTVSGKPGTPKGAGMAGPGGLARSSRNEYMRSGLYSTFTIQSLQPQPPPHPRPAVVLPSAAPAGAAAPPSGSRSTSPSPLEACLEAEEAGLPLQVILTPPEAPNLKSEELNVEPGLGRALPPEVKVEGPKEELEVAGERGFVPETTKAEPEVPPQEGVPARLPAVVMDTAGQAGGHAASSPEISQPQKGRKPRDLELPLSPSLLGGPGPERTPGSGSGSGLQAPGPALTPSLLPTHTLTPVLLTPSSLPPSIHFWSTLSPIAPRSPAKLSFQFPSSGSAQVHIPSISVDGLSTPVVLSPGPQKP
Conditions: protein: recombinant; tags: N-terminal GST; dsDNA, one strand shown. In short, it runs like this:
as §1

Another experiment concerns the target T7, GABPA (Homo sapiens, UniProt Q06546 1-454).
T7 sequence: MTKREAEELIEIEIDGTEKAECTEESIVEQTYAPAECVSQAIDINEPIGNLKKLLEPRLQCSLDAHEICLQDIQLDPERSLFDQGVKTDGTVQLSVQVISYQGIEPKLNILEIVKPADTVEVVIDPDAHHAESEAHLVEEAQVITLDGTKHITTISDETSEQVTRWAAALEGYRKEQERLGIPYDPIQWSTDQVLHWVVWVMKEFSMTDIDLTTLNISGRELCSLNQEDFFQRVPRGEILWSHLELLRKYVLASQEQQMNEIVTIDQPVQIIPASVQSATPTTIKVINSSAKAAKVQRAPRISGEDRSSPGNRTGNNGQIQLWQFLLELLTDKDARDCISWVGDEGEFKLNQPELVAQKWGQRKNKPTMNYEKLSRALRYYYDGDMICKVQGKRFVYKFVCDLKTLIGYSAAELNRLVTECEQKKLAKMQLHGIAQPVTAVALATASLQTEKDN
The note with it: protein: recombinant; tags: N-terminal GST; dsDNA, one strand shown. In short, it runs like this: as §1

In another experiment the target is ELF1 (Homo sapiens, UniProt P32519 1-619). The note with it: protein: recombinant; tags: N-terminal GST; dsDNA, one strand shown. An outline of the steps: as §1
The target of the next experiment is T8, EHF (Homo sapiens, UniProt Q9NZC4 1-300).
T8 sequence: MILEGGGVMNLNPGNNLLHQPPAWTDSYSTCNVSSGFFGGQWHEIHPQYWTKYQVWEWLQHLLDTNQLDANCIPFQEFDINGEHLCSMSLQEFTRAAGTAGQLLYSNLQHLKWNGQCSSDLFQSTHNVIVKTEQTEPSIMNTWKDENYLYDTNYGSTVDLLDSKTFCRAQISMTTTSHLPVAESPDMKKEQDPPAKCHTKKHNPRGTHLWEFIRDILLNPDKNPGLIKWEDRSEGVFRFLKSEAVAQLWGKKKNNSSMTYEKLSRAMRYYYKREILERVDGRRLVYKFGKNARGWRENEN
The note with it: protein: recombinant; tags: N-terminal GST; dsDNA, one strand shown. An outline of the steps: as §1

Another experiment concerns the target ELF4 (Homo sapiens, UniProt Q99607 1-663). The note with it: protein: recombinant; tags: N-terminal GST; dsDNA, one strand shown. An outline of the steps:
as §1

Another experiment addresses T9, ETV2 (Homo sapiens, UniProt O00321 1-342).
T9 sequence: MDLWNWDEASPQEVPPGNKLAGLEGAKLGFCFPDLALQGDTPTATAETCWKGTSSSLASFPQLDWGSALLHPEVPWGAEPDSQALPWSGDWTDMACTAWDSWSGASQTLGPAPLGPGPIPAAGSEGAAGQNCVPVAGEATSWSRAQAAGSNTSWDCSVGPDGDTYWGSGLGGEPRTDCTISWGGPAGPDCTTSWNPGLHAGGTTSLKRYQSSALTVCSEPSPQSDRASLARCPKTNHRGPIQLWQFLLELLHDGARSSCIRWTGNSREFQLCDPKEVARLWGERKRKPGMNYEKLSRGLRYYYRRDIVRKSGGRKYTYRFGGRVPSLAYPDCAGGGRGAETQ
Conditions: protein: recombinant; tags: N-terminal GST; dsDNA, one strand shown. In short, it runs like this: as §1

For another experiment, the target named is ETV1 (Homo sapiens, UniProt P50549 1-477). Conditions: protein: recombinant; tags: N-terminal GST; dsDNA, one strand shown. In short, it runs like this: as §1
In the next experiment the target is T10, ETV3 (Homo sapiens, UniProt P41162-2 1-143).
T10 sequence: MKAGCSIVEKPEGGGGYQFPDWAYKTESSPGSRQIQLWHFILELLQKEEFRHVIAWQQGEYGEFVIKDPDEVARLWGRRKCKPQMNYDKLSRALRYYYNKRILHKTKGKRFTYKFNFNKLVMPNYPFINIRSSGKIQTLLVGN
Conditions: protein: recombinant; tags: N-terminal GST; dsDNA, one strand shown. An outline of the steps:
as §1

Chain of HSF1 (Q00613 whole entry, the tested form may be a part): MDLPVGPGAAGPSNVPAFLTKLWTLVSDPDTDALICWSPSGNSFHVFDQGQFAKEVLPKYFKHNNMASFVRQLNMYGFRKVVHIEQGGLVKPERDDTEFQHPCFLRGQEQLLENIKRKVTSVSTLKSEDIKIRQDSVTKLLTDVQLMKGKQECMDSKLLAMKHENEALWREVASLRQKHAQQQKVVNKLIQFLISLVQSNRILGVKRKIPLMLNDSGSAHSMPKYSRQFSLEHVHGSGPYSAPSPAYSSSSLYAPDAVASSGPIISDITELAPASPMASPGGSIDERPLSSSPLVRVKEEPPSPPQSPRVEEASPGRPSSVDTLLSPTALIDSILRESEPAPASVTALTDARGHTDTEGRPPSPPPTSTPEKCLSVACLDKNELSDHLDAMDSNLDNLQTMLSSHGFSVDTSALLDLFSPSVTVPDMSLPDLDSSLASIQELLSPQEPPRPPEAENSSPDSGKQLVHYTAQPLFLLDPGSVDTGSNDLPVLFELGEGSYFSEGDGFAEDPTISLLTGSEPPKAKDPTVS
Chain of ELF4 (Q99607 whole entry): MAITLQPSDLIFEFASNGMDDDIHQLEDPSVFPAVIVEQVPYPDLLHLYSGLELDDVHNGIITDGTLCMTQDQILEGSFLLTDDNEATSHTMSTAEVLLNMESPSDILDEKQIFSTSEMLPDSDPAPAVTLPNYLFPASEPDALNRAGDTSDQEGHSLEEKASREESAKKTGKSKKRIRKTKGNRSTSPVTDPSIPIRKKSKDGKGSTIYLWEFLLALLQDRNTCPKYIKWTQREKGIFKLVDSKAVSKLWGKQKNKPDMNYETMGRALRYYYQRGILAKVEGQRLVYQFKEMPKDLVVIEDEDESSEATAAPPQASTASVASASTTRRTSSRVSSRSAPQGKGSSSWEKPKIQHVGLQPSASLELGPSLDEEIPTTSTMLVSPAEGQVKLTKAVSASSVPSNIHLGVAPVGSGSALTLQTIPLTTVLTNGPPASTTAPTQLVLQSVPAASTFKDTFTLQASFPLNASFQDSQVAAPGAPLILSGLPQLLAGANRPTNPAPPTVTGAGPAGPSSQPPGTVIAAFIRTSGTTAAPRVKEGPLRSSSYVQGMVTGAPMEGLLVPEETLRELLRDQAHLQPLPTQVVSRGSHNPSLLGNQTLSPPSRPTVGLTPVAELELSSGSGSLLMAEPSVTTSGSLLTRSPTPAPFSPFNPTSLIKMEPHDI
Chain of ETV1 (P50549 whole entry): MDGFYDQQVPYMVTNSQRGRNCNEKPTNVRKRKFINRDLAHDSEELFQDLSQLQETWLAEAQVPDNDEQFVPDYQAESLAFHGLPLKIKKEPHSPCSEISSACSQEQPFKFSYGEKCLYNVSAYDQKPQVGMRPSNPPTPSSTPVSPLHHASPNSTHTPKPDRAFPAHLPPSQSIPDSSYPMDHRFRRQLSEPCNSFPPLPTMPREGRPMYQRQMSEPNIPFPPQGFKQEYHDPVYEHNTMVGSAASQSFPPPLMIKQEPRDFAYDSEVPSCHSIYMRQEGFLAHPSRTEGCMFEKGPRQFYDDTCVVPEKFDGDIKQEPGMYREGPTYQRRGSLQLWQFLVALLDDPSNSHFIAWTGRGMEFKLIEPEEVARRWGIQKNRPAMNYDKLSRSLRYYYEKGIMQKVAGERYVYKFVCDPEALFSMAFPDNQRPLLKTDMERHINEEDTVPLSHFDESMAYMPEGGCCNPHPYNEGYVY
Chain of ELF1 (P32519 whole entry): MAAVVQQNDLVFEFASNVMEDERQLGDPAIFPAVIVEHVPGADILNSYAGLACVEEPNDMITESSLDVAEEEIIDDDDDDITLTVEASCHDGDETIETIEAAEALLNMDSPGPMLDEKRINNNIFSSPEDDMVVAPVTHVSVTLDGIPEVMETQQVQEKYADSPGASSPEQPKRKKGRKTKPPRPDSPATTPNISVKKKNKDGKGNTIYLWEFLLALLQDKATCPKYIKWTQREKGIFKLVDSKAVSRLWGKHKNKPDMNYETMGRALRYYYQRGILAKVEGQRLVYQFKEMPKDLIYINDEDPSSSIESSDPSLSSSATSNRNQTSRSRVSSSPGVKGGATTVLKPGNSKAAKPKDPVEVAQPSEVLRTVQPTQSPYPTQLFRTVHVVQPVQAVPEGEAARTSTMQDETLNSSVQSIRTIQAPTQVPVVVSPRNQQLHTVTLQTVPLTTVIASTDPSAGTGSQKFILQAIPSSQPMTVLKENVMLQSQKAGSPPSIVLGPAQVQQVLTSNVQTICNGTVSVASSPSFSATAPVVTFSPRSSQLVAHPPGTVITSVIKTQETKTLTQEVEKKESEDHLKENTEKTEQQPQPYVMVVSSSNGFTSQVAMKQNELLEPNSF

Turning to GTAGAT, the binding signal with HSF1 was 1 fold enrichment (6-mer frequency, TF over GST control); with SPIC it was 1.16 fold enrichment (6-mer frequency, TF over GST control); with ELK4, 1.01 fold enrichment (6-mer frequency, TF over GST control); with ELF3 it was 1.01 fold enrichment (6-mer frequency, TF over GST control); in the experiment with ERF it was 1.06 fold enrichment (6-mer frequency, TF over GST control); with ETV3L, 1.09 fold enrichment (6-mer frequency, TF over GST control).
As for CAGACT, the binding signal is 1.01 fold enrichment (6-mer frequency, TF over GST control) in the experiment with ELK1; 1.06 fold enrichment (6-mer frequency, TF over GST control) with GABPA; 1.02 fold enrichment (6-mer frequency, TF over GST control) with ELF1; 1.05 fold enrichment (6-mer frequency, TF over GST control) in the experiment with EHF; 1.06 fold enrichment (6-mer frequency, TF over GST control) with HSF1; 1.05 fold enrichment (6-mer frequency, TF over GST control) in the experiment with SPIC. Also, the binding signal in the experiment with ELF4 is 1.07 fold enrichment (6-mer frequency, TF over GST control); with ETV2, 1.04 fold enrichment (6-mer frequency, TF over GST control); with ELF3 it was 1.04 fold enrichment (6-mer frequency, TF over GST control); with ETV1 it was 1.05 fold enrichment (6-mer frequency, TF over GST control); in the experiment with ETV3, 1.01 fold enrichment (6-mer frequency, TF over GST control).
